In the library only some 3.3% were active in any assay of this set; here they are far more common.
PfM18AAP inh: PfM18AAP inhibitors, malaria aminopeptidase, primary screen, biochemical, QFRET, recombinant enzyme. M18 aspartyl aminopeptidase (Plasmodium falciparum 3D7). H-Glu-NHMec fluorogenic cleavage. inhibition, % at 7.35 µM. 290,000 tested, 1.2% active. AID 1822, 2009;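 active = inhibition above the campaign mean inhibition over all tested compounds plus 3 SD, cut at about 28% in these data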
PfGluPho inh: PfG6PD enzyme inhibitors, primary screen, biochemical, fluorescence intensity, uHTS; inhibition, % at 20 µM; 350,000 tested, 0.78% active; glucose-6-phosphate dehydrogenase-6-phosphogluconolactonase (Plasmodium falciparum 3D7); PfGluPho enzyme, NADPH resazurin-diaphorase fluorescence;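 active = inhibition reaching at least a set limit at 20 µM in the primary screen, cut at about 59% in these data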
UHRF1 binding: UHRF1 methylated DNA binding inhibitors, primary screen, counter-screen for MBD2 inhibitor project, biochemical, TR-FRET, human UHRF1, single concentration; E3 ubiquitin-protein ligase UHRF1 (Homo sapiens), Q96T88; UHRF1 binding to methylated oligo; inhibition, % at 4.4 µM; 370,000 tested, 0.75% active;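 note: UHRF1 SRA domain binding a hemimethylated CpG hairpin DNA probe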
MBD2 DNA inh: inhibitors of MBD2 binding to methylated DNA, primary screen, biochemical, TR-FRET, DNA-binding domain, human; inhibition, % at 4.4 µM; AID 686964, 2013; MBD2 binding to methylated oligonucleotide; 370,000 tested, 0.31% active; Methyl-CpG-binding domain protein 2 (Homo sapiens), Q9UBB5; in the data active = inhibition above about 13%
Target sequence (Q9UBB5 whole entry, looked up, the tested form may be a part): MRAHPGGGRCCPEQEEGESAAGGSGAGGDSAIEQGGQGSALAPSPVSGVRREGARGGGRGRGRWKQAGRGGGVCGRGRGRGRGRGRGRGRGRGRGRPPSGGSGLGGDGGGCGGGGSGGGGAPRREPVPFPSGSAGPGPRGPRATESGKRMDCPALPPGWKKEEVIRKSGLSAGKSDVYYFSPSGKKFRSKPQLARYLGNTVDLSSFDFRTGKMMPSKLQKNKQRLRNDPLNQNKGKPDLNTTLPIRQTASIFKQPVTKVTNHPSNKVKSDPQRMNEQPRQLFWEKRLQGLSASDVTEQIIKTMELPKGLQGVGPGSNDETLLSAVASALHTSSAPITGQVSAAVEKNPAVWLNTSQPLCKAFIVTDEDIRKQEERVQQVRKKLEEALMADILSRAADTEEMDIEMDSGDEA
PRMT1 inh: PRMT1 methyltransferase inhibitors, primary screen, biochemical, fluorescence polarization. recombinant PRMT1, activity-based probe fluorescence polarization. inhibition, % at 2.79 µM. 370,000 tested, 1.3% active. AID 652257, 2013;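 active = inhibition above about 21% made by adding two undisclosed values, limit read from the data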
PRMT1 confirm: PRMT1 methyltransferase inhibitors, confirmation, biochemical, fluorescence polarization, triplicate | shares compounds with PRMT1 inh | recombinant His-PRMT1, activity-based probe fluorescence polarization | inhibition, % at 2.79 µM | 3,300 tested, 42% active;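 active = mean inhibition across replicates above the hit cutoff derived for the earlier primary screen, cut at about 22% in these data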
UHRF1 DNA bind: UHRF1 methylated DNA binding inhibitors, counter-screen for MBD2 inhibitor project, biochemical, TR-FRET, human UHRF1; 1,000 tested, 25% active; inhibition, % at 4.4 µM; shares compounds with MBD2 DNA inh; AID 720530, 2013; UHRF1 binding to methylated oligonucleotide;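 note: UHRF1 SRA domain binding a labeled hemimethylated CpG hairpin DNA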
MBD2 DBD conf: inhibitors of MBD2 binding to methylated DNA, confirmation, biochemical, TR-FRET, DNA-binding domain, human; shares compounds with MBD2 DNA inh; TR-FRET MBD2-DBD binding to methylated oligonucleotide; inhibition, % at 4.4 µM; 1,000 tested, 26% active; AID 720531, 2013; in the data active = inhibition above about 14%
Of the large screens only hits and unclear results are named; the others gave an inactive call (follow-up assays come after a bar, where shown). Cut-off read from the data, not from the text of the source, unless noted: active = inhibition above about 21%; inactive = the rest.

NC(=O)c1ccsc1N	none (no result: PfGluPho inh, UHRF1 binding, MBD2 DNA inh, PRMT1 inh)
O=C(NN1C(=O)/C(=C/C=C/c2ccco2)SC1=S)c1ccncc1	UHRF1 binding 97, MBD2 DNA inh 74, PRMT1 inh 53 | PRMT1 confirm 52 | UHRF1 DNA bind 90 | MBD2 DBD conf 63
CCCSC1=N/C(=C\C=C\c2ccco2)C(=O)S1	UHRF1 binding 95, MBD2 DNA inh 57, PRMT1 inh 48 | PRMT1 confirm inactive | UHRF1 DNA bind 27 | MBD2 DBD conf inactive
O=C1NC(=S)S/C1=C\c1ccc(SCc2ccccc2)o1	UHRF1 binding 82, MBD2 DNA inh 29, PRMT1 inh 64 | PRMT1 confirm inactive | UHRF1 DNA bind inactive | MBD2 DBD conf inactive
O=C(N1CCOCC1)N1CC[C@H]2[C@H](CCCN2Cc2cc(F)cc(F)c2)C1	none (no result: PfM18AAP inh, PfGluPho inh)
O=C(CCCN1C(=O)/C(=C\c2ccco2)SC1=S)Nc1ccc(O)cc1C(=O)O	UHRF1 binding 93, MBD2 DNA inh 27, PRMT1 inh 62 | PRMT1 confirm 37 | UHRF1 DNA bind 45 | MBD2 DBD conf 16
O=C(CSc1ccc2c(c1)OCCO2)Nc1ccc(Cl)cn1	none
Cc1ccccc1NC(=O)CSc1nc2ncc(Cl)cc2[nH]1	none
O=C(Cc1nnc(NC(=O)c2ccccc2)s1)N/N=C/c1ccco1	UHRF1 binding 27, MBD2 DNA inh 19, PRMT1 inh 41 | PRMT1 confirm inactive | UHRF1 DNA bind inactive | MBD2 DBD conf inactive
CCOc1cccc(=O)c2c(C)n(-c3ccc(C(=O)O)cc3)c(C)c12	UHRF1 binding 88, MBD2 DNA inh 31, PRMT1 inh 37 | PRMT1 confirm inactive | UHRF1 DNA bind inactive | MBD2 DBD conf inactive
CCCC1CCC(=NNC(=O)CNc2ccc(OC)cc2)CC1 (stereo not drawn)	none
Nc1[nH]c2cc(C(F)(F)F)ccc2c1C(=O)NCc1ccc(F)cc1	none (no result: PfM18AAP inh, PfGluPho inh)
NC(=S)NN=Cc1ccc(-c2ccc(S(=O)(=O)Nc3ncccn3)cc2)o1	UHRF1 binding 47, MBD2 DNA inh 15, PRMT1 inh 32 (no result: PfM18AAP inh) | PRMT1 confirm inactive | UHRF1 DNA bind 29 | MBD2 DBD conf inactive
COc1cc(C)c2c(c1C=O)Oc1c(c(C)c(O)c3c1C(O)OC3=O)OC2=O (stereo not drawn)	UHRF1 binding 65, MBD2 DNA inh 31, PRMT1 inh 38 | PRMT1 confirm inactive | UHRF1 DNA bind 24 | MBD2 DBD conf inactive
O=C(O)c1ccccc1-c1ccc(C=c2sc3nc4cc(Br)cnc4n3c2=O)o1	UHRF1 binding 95, MBD2 DNA inh 55, PRMT1 inh 84 (no result: PfM18AAP inh, PfGluPho inh) | PRMT1 confirm 25 | UHRF1 DNA bind 72 | MBD2 DBD conf 63
O=C(Cc1ccccc1)N/N=C/C=C/c1ccccc1[N+](=O)[O-]	none
CC1CCN(C(=S)c2ccc(O)cc2)CC1	none
Cn1c(SCC(=O)NCc2ccc(F)cc2)nc2ccccc21	none
COc1ccccc1OCC(=O)NCCS(=O)(=O)N1CCN(c2ccccc2)CC1	none (no result: PfM18AAP inh)
COc1cccc2c1C(=O)c1c(O)c3c(c(O)c1C2=O)C[C@](O)(C(C)=O)C[C@H]3O[C@@H]1C[C@@H](N)[C@@H](O)[C@@H](C)O1	UHRF1 binding 93, MBD2 DNA inh 112, PRMT1 inh active (no result: PfM18AAP inh) | PRMT1 confirm 149 | UHRF1 DNA bind 101 | MBD2 DBD conf 111
CC(=O)c1cccc(NC(=O)CN(c2cccc(F)c2)S(C)(=O)=O)c1	none
N=c1c2c(-c3ccccc3)c(-c3ccccc3)n(CCc3ccccc3)c2ncn1CCO	none (no result: PfM18AAP inh, PfGluPho inh)
C[C@H]1[C@H](c2ccccc2)Oc2cccc(NCCc3ccccc3)c2S(=O)(=O)N1Cc1cccc(F)c1	none (no result: PfM18AAP inh, PfGluPho inh)
O=C(CN1C(=O)/C(=C/c2ccco2)SC1=S)Nc1ccc(C(=O)O)c(O)c1	PfM18AAP inh 47, UHRF1 binding 79, MBD2 DNA inh 20, PRMT1 inh 52 | PRMT1 confirm 35 | UHRF1 DNA bind 26 | MBD2 DBD conf inactive
Cc1ccc(/C=C2/C(=O)c3ccc(C(=O)O)cc3C2=O)o1	UHRF1 binding 78, MBD2 DNA inh 22, PRMT1 inh 41 | PRMT1 confirm 39 | UHRF1 DNA bind 40 | MBD2 DBD conf inactive
CC(C)NC(=O)Cn1c(SCC(=O)c2ccc(F)cc2)nc2ccccc21	UHRF1 binding 22, MBD2 DNA inh 14, PRMT1 inh 62 | PRMT1 confirm inactive | UHRF1 DNA bind inactive | MBD2 DBD conf inactive
COc1cccc(OC)c1C(=O)Nc1nc2cc3c(cc2s1)OCO3	none
O=C(C=Cc1ccco1)c1ccco1	UHRF1 binding 58, MBD2 DNA inh 20, PRMT1 inh 43 (no result: PfM18AAP inh) | PRMT1 confirm inactive | UHRF1 DNA bind inactive | MBD2 DBD conf inactive
CC(C)(C)NC(=O)C(c1cccnc1)N(C(=O)c1cccs1)c1ccc(C(C)(C)C)cc1 (stereo not drawn)	none (no result: PfM18AAP inh, PfGluPho inh)
COc1ccc(NC(=O)CCCNC(=O)Cn2cnc3sc(C)c(C)c3c2=O)c(OC)c1	none
CCCSC1=N/C(=C\c2ccc([N+](=O)[O-])o2)C(=O)S1	UHRF1 binding 52, MBD2 DNA inh 19, PRMT1 inh 29 | PRMT1 confirm inactive | UHRF1 DNA bind 21 | MBD2 DBD conf inactive
O=C(NCc1ccccc1)[C@@H]1CCCN1C(=O)[C@H]1CCCN1C(=O)c1ccccc1C(F)(F)F	none (no result: PfM18AAP inh, PfGluPho inh)
O=C(CCCN1C(=O)/C(=C/c2ccco2)SC1=S)Nc1cccc(C(=O)O)c1	UHRF1 binding 76, MBD2 DNA inh 30, PRMT1 inh 33 | PRMT1 confirm inactive | UHRF1 DNA bind 21 | MBD2 DBD conf inactive
Cc1ccc(C)n1C(CC(=O)O)c1ccc(C#N)cc1 (stereo not drawn)	UHRF1 binding 95, MBD2 DNA inh 27, PRMT1 inh 27 | PRMT1 confirm inactive | UHRF1 DNA bind inactive | MBD2 DBD conf inactive
COc1ccc(NC(=O)c2ccc(Br)o2)cc1	none
CCOC(=O)C(=CNc1ccc(NC2=NCC(C)(C)S2)cc1)C(=O)OCC	none
